25 molecules from PubChem BioAssay (NCATS) can be followed below.

“And” between values parts separate entries of the source, which are not always exact repeats. Equal entries are not always repeated. A number with no mark means an inactive call. Results filed as inconclusive are left out. The source made the active and inactive calls. Calls come from the whole dose curve; as a rule, active = well fitted curve in the direction sought with a large enough effect; inconclusive = small, poorly fitted or top-dose-only effect, or another doubt; inactive = no such curve, though single readings can be large; an effect the other way counts as inactive or inconclusive.

Test [1] addresses Cytochrome P450 3A4 (Homo sapiens) (UniProt P08684). As to the kind of experiment: qHTS Assay for Inhibitors and Substrates of Cytochrome P450 3A4 (AID 884). Note: % is set by controls: 0 for no effect and ±100 for the full control effect; nearly all actives have a fitted effect of over 50% in size. Particulars: recombinant CYP3A4, Luciferin-PPXE luminescence; series mostly up to 57.1 µM. Summed up: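 20 nM human CYP3A4 with 25 uM Luciferin-PPXE (at KM) in 200 mM KPO4, preincubated 10 min with compound; NADPH regeneration started a 60 min RT reaction. Luciferin detected by luminescence, normalized to 57 uM ketoconazole as full inhibition.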
On the technique in general: qHTS replaces the single test concentration by a dilution series.

The target in test [2] is Cytochrome P450 2D6 (Homo sapiens) (UniProt P10635). Description: qHTS Assay for Inhibitors and Substrates of Cytochrome P450 2D6 (AID 891).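 For activity change, negative = inhibition: luciferin methyl ether substrate demethylated by CYP2D6 with NADPH regeneration; % is set by controls: 0 for no effect and ±100 for the full control effect.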 Note: nearly all actives have a fitted effect of over 60% in size. Note: potency is the fitted concentration of half-maximal effect. Particulars: recombinant CYP2D6, luciferin-ME EGE luminescence; series mostly up to 11.4 µM. Summed up:
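Human CYP2D6 (5 nM) with 30 uM Luciferin-ME EGE (at Km) in 100 mM KPO4, compound preincubated 10 min, then NADPH regeneration system for 60 min at room temperature. Luciferin read by luminescence; normalized to 1.43 uM quinidine.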

Test [3] has as its target Cytochrome P450 2C19 (Homo sapiens) (UniProt P33261). As to the kind of experiment: qHTS Assay for Inhibitors and Substrates of Cytochrome P450 2C19 (AID 899). Note: nearly all actives have a fitted effect of over 60% in size. Note: potency is the fitted concentration of half-maximal effect. Particulars: recombinant CYP2C19, luciferin-H EGE luminescence; series mostly up to 11.4 µM. Summed up:
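Human CYP2C19 (5nM) with Luciferin-H EGE at 10uM (its KM) in 50mM KPO4 was preincubated with compound for 10 min at 37C. NADPH regeneration started a 60 min 37C reaction. Luciferin was read by luminescence, normalized to 57uM ketoconazole.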

A short description of test [4]: Confirmation and Secondary Assay for Modulators of Hemoglobin Beta Chain Splicing at IVS2 654 locus (AID 910).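 Note: per-well total GFP intensity by laser scanning cytometry after 2-day treatment; % of control where 0% means no effect.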 Particulars: HeLa EGFP-654 splicing reporter, GFP fluorescence, 48 h; series mostly up to 46.1 µM. Summed up:
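HeLa cells stably carrying EGFP interrupted by mutant beta-globin IVS2-654 intron (CMV-driven) were treated with compound for 2 days at 37C; corrected splicing was scored as total peak GFP intensity per well (488 nm excitation, 500-520 nm emission).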

The nature of test [5]: Confirmation and Secondary Assay for Modulators of Hemoglobin Beta Chain Splicing at IVS2 705 locus (AID 930).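 Note: HeLa cells stably expressing the EGFP-705 splicing reporter; GFP fluorescence per well restored by corrected splicing of the IVS2-705 intron in EGFP; % of control where 0% means no effect.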 Particulars: HeLa EGFP-705 splicing reporter, GFP fluorescence, 48 h; series mostly up to 46.1 µM. Summed up:
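Fluorescence gain (488 nm laser, 500-520 nm PMT) reflects restored correct splicing of a mutant IVS2-705 intron inside EGFP in stably transfected HeLa cells after 2-day compound treatment.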

Test [6] concerns the target Cytochrome P450 3A4 (Homo sapiens) (UniProt P08684). As to the kind of experiment: qHTS Assay for Activators of Cytochrome P450 3A4 (AID 885). Note: nearly all actives have a fitted effect of over 65% in size. Particulars: recombinant CYP3A4, Luciferin-PPXE luminescence, 60 min; series mostly up to 57.1 µM. Summed up:
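Human CYP3A4 (20 nM) with Luciferin-PPXE at 25 uM (its KM) in 200 mM KPO4; 10 min compound preincubation, then NADPH regeneration and 60 min reaction at RT. Luciferin read by luminescence; normalized to 57 uM ketoconazole full inhibition.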

Chain of Cytochrome P450 2D6 (Homo sapiens) (P10635 whole entry, looked up): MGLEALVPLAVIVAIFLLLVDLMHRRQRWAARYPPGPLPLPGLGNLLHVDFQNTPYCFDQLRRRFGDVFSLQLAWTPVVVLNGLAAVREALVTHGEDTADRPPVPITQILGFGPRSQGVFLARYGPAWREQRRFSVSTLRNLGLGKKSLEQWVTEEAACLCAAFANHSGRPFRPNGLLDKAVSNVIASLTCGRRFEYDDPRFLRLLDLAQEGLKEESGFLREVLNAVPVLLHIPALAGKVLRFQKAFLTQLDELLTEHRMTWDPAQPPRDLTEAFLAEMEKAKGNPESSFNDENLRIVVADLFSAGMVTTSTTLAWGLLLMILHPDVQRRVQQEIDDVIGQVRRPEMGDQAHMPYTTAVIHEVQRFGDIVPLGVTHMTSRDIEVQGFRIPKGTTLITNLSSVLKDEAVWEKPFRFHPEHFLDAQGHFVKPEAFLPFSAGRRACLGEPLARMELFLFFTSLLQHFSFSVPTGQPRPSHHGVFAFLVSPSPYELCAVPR
Chain of Cytochrome P450 2C19 (Homo sapiens) (P33261 whole entry, looked up): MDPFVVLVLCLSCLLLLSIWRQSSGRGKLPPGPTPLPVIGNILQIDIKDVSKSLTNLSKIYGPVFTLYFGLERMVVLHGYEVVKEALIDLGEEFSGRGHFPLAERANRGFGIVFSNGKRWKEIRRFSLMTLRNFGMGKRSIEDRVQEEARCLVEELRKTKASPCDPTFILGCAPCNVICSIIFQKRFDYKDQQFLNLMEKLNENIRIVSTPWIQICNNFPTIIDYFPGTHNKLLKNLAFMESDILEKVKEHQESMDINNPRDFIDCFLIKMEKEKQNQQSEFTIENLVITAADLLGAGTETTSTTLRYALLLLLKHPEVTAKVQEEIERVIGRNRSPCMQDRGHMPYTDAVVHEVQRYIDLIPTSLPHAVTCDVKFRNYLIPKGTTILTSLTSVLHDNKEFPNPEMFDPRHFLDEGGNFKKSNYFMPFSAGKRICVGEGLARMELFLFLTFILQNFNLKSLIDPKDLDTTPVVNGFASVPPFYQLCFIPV
Chain of Cytochrome P450 3A4 (Homo sapiens) (P08684 whole entry, looked up): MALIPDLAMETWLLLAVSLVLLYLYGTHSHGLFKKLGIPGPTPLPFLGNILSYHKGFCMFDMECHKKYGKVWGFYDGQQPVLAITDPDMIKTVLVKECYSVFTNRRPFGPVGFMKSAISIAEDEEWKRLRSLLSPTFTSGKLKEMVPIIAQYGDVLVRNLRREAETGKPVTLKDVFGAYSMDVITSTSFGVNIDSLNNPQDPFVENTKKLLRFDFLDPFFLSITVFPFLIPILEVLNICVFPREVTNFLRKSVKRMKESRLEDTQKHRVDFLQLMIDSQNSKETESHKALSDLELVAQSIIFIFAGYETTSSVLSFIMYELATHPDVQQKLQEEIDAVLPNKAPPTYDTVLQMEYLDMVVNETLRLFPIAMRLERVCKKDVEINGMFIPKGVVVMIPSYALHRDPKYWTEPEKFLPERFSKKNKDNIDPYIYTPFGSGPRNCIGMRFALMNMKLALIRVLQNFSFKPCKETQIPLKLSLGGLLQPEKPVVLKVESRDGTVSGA

For the molecule `OCC1OC(c2ccccc2)C=CC1Oc1ccc(C2CCCC2)cc1` (stereo not given), the activity change, negative = inhibition in test [1] was -14.3% [at 11.4 µM]. In addition, the Potency entry in test [2] and in test [3] was “inactive” throughout.
As to `CCCCCCC/C=C/C1=CC2(C)CC1(C)C(CCCCCCC)CC2=O` (stereo not given), in test [1], the activity change, negative = inhibition was -15% [at 11.4 µM]. Besides, the Potency result in test [2] and in test [3] was “inactive” each time.
As to `C#CC(C)OC(=O)c1nnc2c3ccccc3n(COC)c2n1` (stereo not given), the activity change, negative = inhibition in test [1] was -23.2% [at 11.4 µM]. The Potency entry in test [2] and in test [3] was “inactive” in each case.
`CNC(=O)Oc1ccc2c(c1)[C@@]1(C)CCN(C)C1N2C` (stereo not given in full): in test [1], the Potency result is “inactive”. The outcome in test [4] and in test [5] was inactive.
In the case of `O=C(/C=N/O)NCCCCNC(=O)/C=N/O`, in test [1], the activity change, negative = inhibition is -14.7% [at 11.4 µM]. In addition, the Potency result in test [2] and in test [3] was “inactive” each time.
As to `CC12C=C(/C=C/CCc3ccco3)C(C)(C1)C(CCc1ccco1)CC2=O` (stereo not given), in test [1], the activity change, negative = inhibition is -9.62% [at 11.4 µM]. In test [3], the Potency entry was “inactive”.
With `COc1ccc(OC2C(O)COC2/C=C/c2ccccc2)cc1` (stereo not given), the activity change, positive = activation in test [6] was -47.5% [at 11.4 µM] and -40.4% [at 11.4 µM]. Besides, the Potency result in test [2] was “inactive”. Further, the Potency in test [3] is 2 µM (active).
In the case of `CO/N=C1/c2cc(OC)ccc2O[C@@H](c2cccc(OC)c2)[C@H]1O`, in test [6], the activity change, positive = activation was -52.8% [at 11.4 µM].
`CC(=O)OC[C@@H]1O[C@H](C/C=N\O[C@@H](C)CN2CCCc3nc(C)c(C)cc32)C=C[C@@H]1OC(C)=O`: the activity change, positive = activation in test [6] is -35.5% [at 11.4 µM]. Also, the Potency in test [2] is 3.16 µM (active).
With `CCC[C@@H]1C[C@@]1(CCC)C(NC(=O)OCc1ccccc1)c1ccc(-c2ccccc2)cc1` (stereo not given in full), the Potency entry in test [6] is “inactive”. Besides, the Potency is 7.94 µM (active) in test [2] and 1.26 µM (active) in test [3].
As for `CCN1C(=O)[C@H]2[C@H]3[C@H](O)[C@H](O)C/C(=N/OC[C@@H](C)[C@H](OCc4ccccc4)C(C)C)[C@@H]3CC[C@@H]2C1=O`, the activity change, positive = activation in test [6] was -44.7% [at 11.4 µM]. Besides, the Potency entry in test [2] was “inactive”.
`COC(=O)C1=C(C)N(Cc2ccccc2)[C@]23O[C@](C(=O)OC)(C(=O)N2C1c1ccccc1)C(C(=O)OC)=C3C(=O)OC` (stereo not given in full): the activity change, positive = activation in test [6] was -58% [at 11.4 µM]. Also, the Potency entry in test [2] is “inactive”. In test [3], the Potency is 1.58 µM (active).
For the molecule `CO[C@@H]1COC(=O)[C@@H](C)NC(=O)C/C=C\[C@@H](C)[C@H](NS(=O)(=O)c2ccc(C)cc2)COC(=O)[C@H](C)NC(=O)C/C=C\[C@H]1C`, the activity change, positive = activation in test [6] was -53.2% [at 11.4 µM]. In addition, in test [2], the Potency result was “inactive”.
As to `Cn1c(N)c(C(=O)COC(=O)c2cc(C3CC3)nc3ccccc23)c(=O)n(C)c1=O`, in test [6], the Potency result is “inactive”.
For the molecule `CC(=O)OC[C@H]1O[C@@H](O/N=C(\C)CCN2CCCc3nc(C)c(C)cc32)[C@H](OC(C)=O)[C@@H](OC(C)=O)[C@H]1OC(C)=O`, the activity change, positive = activation in test [6] was -36.5% [at 11.4 µM]. For the same molecule, the Potency in test [2] was 3.16 µM (active).
As for `COc1ccc(OC2C=CC(C#Cc3ccc(C(C)(C)C)cc3)OC2CO)cc1` (stereo not given), in test [6], the activity change, positive = activation is -56.3% [at 11.4 µM]. Further, the Potency entry in test [2] was “inactive”.
Turning to `CC(C)=CCC/C(C)=C/CO/N=C1/C[C@@H](O)[C@@H](O)[C@@H]2[C@H]3C(=O)N(c4ccc(F)cc4F)C(=O)[C@@H]3CC[C@@H]12`, in test [6], the activity change, positive = activation was -30.2% [at 11.4 µM].
Turning to `COc1ccc(OC2C(O)COC2/C=C/C#Cc2ccccc2)cc1` (stereo not given), the activity change, positive = activation in test [6] is -57.7% [at 11.4 µM]. The Potency entry in test [2] and in test [3] was “inactive” in each case.
Turning to `CCOC(=O)OCC1OC(C#Cc2ccc(Br)cc2)C=CC1OC(=O)OCC` (stereo not given), the activity change, positive = activation in test [6] was -52.5% [at 11.4 µM]. The Potency result in test [2] and in test [3] was “inactive” throughout.
Consider `COC(=O)C/C=C/C(C)C(OCc1cccc(Br)c1)C(C)C(OC)C1CCCCC1` (stereo not given), for which the activity change, positive = activation in test [6] was -58% [at 11.4 µM]. In test [2], the Potency result is “inactive”.
With `Cc1cc2c(nc1C)CCCN2C[C@H](C)O/N=C1/[C@H]2O[C@@H]2[C@@H](O)[C@H]2[C@H]1CCn1c(=O)n(-c3ccccc3)c(=O)n12`, the activity change, positive = activation in test [6] is -35.6% [at 11.4 µM].
In the case of `CCOC(=O)OCC1OC(C#Cc2ccc(C)cc2C)C=CC1OC(=O)OCC` (stereo not given), the activity change, positive = activation in test [6] is -58.4% [at 11.4 µM]. Besides, the Potency result in test [2] and in test [3] was “inactive” throughout.
With `C[C@@H]1/C=C\CC(=O)OC[C@H]2O[C@@H](C=C[C@@H]2O)[C@H](C)/C=C\CC(=O)OC1`, in test [6], the activity change, positive = activation was -35.6% [at 11.4 µM]. In addition, the Potency result in test [2] was “inactive”.
With `COC(=O)[C@@H]1C[C@@H]2CC[C@@H](O)C[C@@H]2N1Cc1ccc(C(F)(F)F)cc1`, the Potency entry in test [6] was “inactive”.
On to `CC(C)(C)N1C(=O)[C@H]2[C@H]3[C@H](O)[C@H](O)C/C(=N/OC[C@@H](O)COCc4ccco4)[C@H]3CC[C@@H]2C1=O`, for which the activity change, positive = activation in test [6] was -30.9% [at 11.4 µM].
